Hits are enriched below; roughly 2.7% of the tested compounds scored in any of these assays.
MPTP block – blocks calcium-induced mitochondrial swelling | 360,000 compounds, 1.4% hits | inhibition, % at 10 µM | AID 602449 | isolated mouse mitochondria, Ca2+ swelling absorbance, 30 min;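 active = inhibition of 50% or more, scaled per plate between neutral and stimulator controls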
SKN-1 inh – inhibitors of C. elegans SKN-1; C. elegans VP596 Pgst-4::GFP/RFP ratio, acrylamide-induced, 24 h; inhibition, % at 21.8 µM; 360,000 compounds, 0.49% hits;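 active = interference check ratio from 0.5 to 1.5 plus GFP to RFP signal ratio inhibition reaching or exceeding a fixed threshold, cut at about 30% in these data, passing the limit was not always enough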
CFTR F508del cor – correctors of CFTR F508del function in bronchial epithelial cells | CFBE cells, YFP halide quenching; stimulated with forskolin plus potentiator P3; % fluorescence drop versus neutral controls | activity (quench increase), % at 7.58 µM | 350,000 compounds, 0.36% hits | AID 720511;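 active = mean added fluorescence quench of at least 8% versus neutral control, with both replicates also reaching 8%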;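 note: cells transiently co-express mutant CFTR-F508del with the halide-sensitive YFP; corrector assay measuring rescue of mutant channel to the surface after 24 h compound exposure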
ATG4B inh – inhibitors of human ATG4B cysteine protease; 340,000 compounds, 0.51% hits; Q9Y4P1; inhibition, % at 8.33 µM; AID 504462; ATG4B cleavage of LC3-PLA2, NBD-HPC fluorescence, 1 h; in the data active = inhibition above about 40%
Target sequence (Q9Y4P1 whole entry, looked up): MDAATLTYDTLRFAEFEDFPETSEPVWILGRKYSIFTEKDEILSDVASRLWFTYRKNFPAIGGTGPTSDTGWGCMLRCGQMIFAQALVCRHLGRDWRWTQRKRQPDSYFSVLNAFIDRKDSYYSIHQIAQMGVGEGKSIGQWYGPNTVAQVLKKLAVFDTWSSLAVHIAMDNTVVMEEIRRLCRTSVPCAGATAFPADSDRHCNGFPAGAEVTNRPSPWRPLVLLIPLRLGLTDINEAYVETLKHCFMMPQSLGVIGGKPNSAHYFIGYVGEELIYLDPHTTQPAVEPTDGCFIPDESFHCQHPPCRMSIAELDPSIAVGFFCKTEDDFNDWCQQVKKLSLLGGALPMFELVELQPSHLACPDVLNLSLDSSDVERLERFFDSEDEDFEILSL
NRP1-CendR mod – alters CendR peptide binding to human NRP-1 | FAM-RPARPAR peptide binding to NRP-1, fluorescence polarization | inhibition, % at 25 µM | 360,000 compounds, 0.85% hits;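 active = inhibition or corrected inhibition above about 18%, plus a signal ratio from 0.5 to 1.5, limit read from the data, passing the limit was not always enough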
Rh123 counter – mitochondrial membrane potential, counter-screen. inhibition, % at 10 µM. 5,000 compounds, 78% hits. AID 624504. isolated mitochondria, Rhodamine 123 fluorescence. shares compounds with MPTP block; in the data active = inhibition above about 22%
MPTP abs DR – MPTP inhibition, dose response swelling confirmation | shares compounds with MPTP block | isolated mitochondria swelling, absorbance | IC50, µM | 780 compounds, 58% hits | AID 651561; in the data active = IC50 below about 20 µM
MPTP counter DR – active in counter-screen for permeability transition pore inhibitors. isolated mitochondria counterscreen, fluorescence read-out. 780 compounds, 49% hits. IC50, µM. shares compounds with MPTP block. AID 651564; in the data active = IC50 below about 80 µM
Numbers stand for hits.

For CCCn1nc(NC(=O)C(C)(C)C)c2cc3cc(OC)ccc3nc21 the results were MPTP block inactive, SKN-1 inh inactive, CFTR F508del cor inactive, ATG4B inh inactive and NRP1-CendR mod inactive.
For Cn1c2c(c(=O)n(C)c1=O)C(C(F)(F)F)(C(F)(F)F)N=C(c1ccccc1Cl)N2 the results were MPTP block inactive, SKN-1 inh inactive, ATG4B inh inactive and NRP1-CendR mod inactive.
For CCOC(=O)N1CCC(NC(=O)c2ccc3c(c2)N=C(CC)c2cc(C)ccc2S3)CC1 the results were MPTP block inactive, SKN-1 inh inactive, CFTR F508del cor inactive, ATG4B inh inactive and NRP1-CendR mod inactive.
`CCOC(=O)/C(=C\Nc1ccccc1C(F)(F)F)Sc1ncc(C(F)(F)F)cc1Cl` gave MPTP block 95, SKN-1 inh inactive, ATG4B inh inactive, NRP1-CendR mod inactive, Rh123 counter inactive, MPTP abs DR inactive and MPTP counter DR inactive.
For COCC(=O)N(C)C[C@H]1Oc2cc(-c3ccc(C)cc3)ccc2S(=O)(=O)N([C@H](C)CO)C[C@H]1C the results were CFTR F508del cor inactive.
Screening C[C@H]1CN([C@@H](C)CO)C(=O)c2cccc(NC(=O)Nc3ccccc3)c2O[C@H]1CN(C)C returned CFTR F508del cor inactive.
For CCOc1ccc2nc(N3C(=O)/C(=C/c4ccc(Cl)cc4)NC3=S)sc2c1 the results were MPTP block 92.4, SKN-1 inh inactive, ATG4B inh inactive, NRP1-CendR mod inactive and Rh123 counter inactive.
`CCCCCCOc1ccc(/C(C)=N/NC2=NCCN2)cc1` gave MPTP block 94.3, SKN-1 inh inactive, CFTR F508del cor inactive, ATG4B inh inactive, NRP1-CendR mod inactive and Rh123 counter inactive.
COCC(=O)Oc1c(Sc2ccccc2[N+](=O)[O-])c(C)nn1C(C)(C)C was read as MPTP block 60.3, SKN-1 inh inactive, CFTR F508del cor inactive, ATG4B inh inactive, NRP1-CendR mod inactive and Rh123 counter 61.5.
O=C(CSc1ncnc2c1oc1ccccc12)Nc1nc2ccccc2s1 was read as MPTP block inactive, SKN-1 inh inactive, CFTR F508del cor inactive, ATG4B inh inactive and NRP1-CendR mod inactive.
For C[C@H](CO)N1C[C@H](C)[C@H](CN(C)C)OCCCC[C@H](C)Oc2ccc(NS(C)(=O)=O)cc2C1=O the results were CFTR F508del cor inactive.
For COc1ccc(-c2nc3ccc(C(=O)NCCCN4CCOCC4)cc3nc2-c2ccc(OC)cc2)cc1 the results were MPTP block 84, SKN-1 inh inactive, CFTR F508del cor inactive, ATG4B inh inactive, NRP1-CendR mod inactive, Rh123 counter inactive, MPTP abs DR 4.9 and MPTP counter DR inactive.
`CCN1CCN(Cc2ccc(NC(=O)Nc3ccccc3)cc2)CC1` gave MPTP block inactive, SKN-1 inh inactive, ATG4B inh inactive and NRP1-CendR mod inactive.
`O=C(N/N=C/c1cccnc1)c1cc(-c2ccccc2)nc2ccccc12` gave MPTP block inactive, SKN-1 inh inactive, CFTR F508del cor inactive, ATG4B inh inactive and NRP1-CendR mod inactive.
For Cc1cc(Br)ccc1NC(=O)C(C)c1ccc([N+](=O)[O-])cc1 (stereo not given) the results were MPTP block 54, SKN-1 inh inactive, CFTR F508del cor inactive, ATG4B inh inactive, NRP1-CendR mod inactive and Rh123 counter 69.
`C[C@@H]1CN([C@@H](C)CO)C(=O)c2cc(NS(=O)(=O)c3cccs3)ccc2O[C@H]1CN(C)C` gave CFTR F508del cor inactive.
C/C(=N/NC(=O)c1ccc(-c2ccccc2)cc1)c1cc(O)cc(O)c1 was read as MPTP block inactive, SKN-1 inh inactive, CFTR F508del cor inactive, ATG4B inh inactive and NRP1-CendR mod inactive.
For O=C(NCc1nc(-c2ccc(C(F)(F)F)cc2)no1)Nc1cc(Cl)cc(Cl)c1 the results were MPTP block 84, SKN-1 inh inactive, CFTR F508del cor inactive, ATG4B inh inactive, NRP1-CendR mod inactive and Rh123 counter 70.
`C[C@@H]1CCCCO[C@H](CN(C)C(=O)Nc2ccc(F)cc2)[C@@H](C)CN([C@@H](C)CO)C(=O)c2cc(NC(=O)CCC(F)(F)F)ccc2O1` gave CFTR F508del cor inactive.
`CN(Cc1ccc(F)cc1)S(=O)(=O)c1nnc(NC(=O)c2ccccc2)s1` gave MPTP block 51, SKN-1 inh inactive, CFTR F508del cor inactive, ATG4B inh inactive, NRP1-CendR mod inactive and Rh123 counter 86.
